# Assay results from ChEMBL document CHEMBL3988442, “University of Dundee, Small-Polar-MMV Screening Library” (2021).
# For some assays here: Results with a measured potency or affinity are listed apart.
# Tests used:
# Parameters in all cases: scale not given: direction of the effect not stated beside the values
# [1] = biological target: Protein translocase subunit SecA (Escherichia coli (strain K12)) (UniProt P10408); assay: Assay to Identify E. coli SecA ATPase Inhibitors; format: functional; conditions: 30 µM
# [2] = biological target: T1, Ubiquitin-activating enzyme e1, putative (Leishmania donovani (strain BPK282A1)) (UniProt E9BSI1); assay: Leishmania donovani Ubiquitin Activating Enzyme (LdE1); format: functional; conditions: 30 µM
# T1 sequence (whole entry): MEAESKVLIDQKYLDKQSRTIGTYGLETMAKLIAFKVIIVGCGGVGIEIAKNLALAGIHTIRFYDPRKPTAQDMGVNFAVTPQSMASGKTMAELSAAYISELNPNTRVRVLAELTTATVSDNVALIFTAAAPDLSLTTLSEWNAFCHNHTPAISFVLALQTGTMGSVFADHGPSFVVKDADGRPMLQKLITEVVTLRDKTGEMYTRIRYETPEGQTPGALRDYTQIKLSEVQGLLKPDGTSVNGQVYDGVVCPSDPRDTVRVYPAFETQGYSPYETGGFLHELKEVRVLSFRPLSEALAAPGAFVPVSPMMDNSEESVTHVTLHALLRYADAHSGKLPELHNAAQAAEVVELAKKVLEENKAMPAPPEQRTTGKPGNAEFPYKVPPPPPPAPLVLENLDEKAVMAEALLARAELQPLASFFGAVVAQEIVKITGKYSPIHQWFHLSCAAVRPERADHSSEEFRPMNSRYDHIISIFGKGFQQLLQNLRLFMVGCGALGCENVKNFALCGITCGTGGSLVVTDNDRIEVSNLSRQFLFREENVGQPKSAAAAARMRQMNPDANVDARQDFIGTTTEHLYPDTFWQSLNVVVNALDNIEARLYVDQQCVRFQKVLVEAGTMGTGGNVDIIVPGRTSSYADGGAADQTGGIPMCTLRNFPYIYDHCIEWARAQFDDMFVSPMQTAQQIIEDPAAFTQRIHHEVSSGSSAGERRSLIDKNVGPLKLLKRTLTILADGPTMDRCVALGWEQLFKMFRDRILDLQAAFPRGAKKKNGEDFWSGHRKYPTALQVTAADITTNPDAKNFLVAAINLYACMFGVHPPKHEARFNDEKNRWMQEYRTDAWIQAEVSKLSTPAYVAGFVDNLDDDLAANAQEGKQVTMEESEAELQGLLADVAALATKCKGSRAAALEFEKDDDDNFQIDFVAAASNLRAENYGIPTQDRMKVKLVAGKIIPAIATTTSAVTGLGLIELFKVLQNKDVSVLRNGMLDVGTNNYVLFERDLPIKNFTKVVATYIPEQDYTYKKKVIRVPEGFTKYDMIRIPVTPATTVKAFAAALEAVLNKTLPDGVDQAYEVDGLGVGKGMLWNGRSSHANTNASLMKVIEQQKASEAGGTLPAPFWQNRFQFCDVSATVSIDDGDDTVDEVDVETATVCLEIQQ
# [3] = biological target: AMP-activated protein kinase, AMPK (Homo sapiens) (UniProt P54646+O43741+P54619+Q9UGJ0+Q9Y478+Q13131+Q9UGI9); assay: AMP-dependent Kinase enzyme assay. An in vitro enzyme assay that detects ADP turnover that is directly proportional to AMPK activity. This uses naive AMPK that is activated during the assay with MK-8722; format: functional; conditions: 30 µM
# [4] = biological target: Sialic acid-binding Ig-like lectin 9 (Homo sapiens) (UniProt Q9Y336); assay: Hs-Siglec9 ALPHAscreen SOP 20170721; conditions: 10 µM
# [5] = test system: Trypanosoma cruzi; assay: Trypanosoma cruzi phosphomannomutase and mannose-1-phosphate guanylyltransferase assay; format: functional; conditions: 10 µM
# [6] = biological target: T2, Arginase-2, mitochondrial (Homo sapiens) (UniProt P78540); assay: in vitro enzyme assay to detect the production of urea directly proportional to the activity of Arginase II; format: functional; conditions: 33.3 µM; further: in the data most compounds retested in dose-response had high values
# T2 sequence (whole entry): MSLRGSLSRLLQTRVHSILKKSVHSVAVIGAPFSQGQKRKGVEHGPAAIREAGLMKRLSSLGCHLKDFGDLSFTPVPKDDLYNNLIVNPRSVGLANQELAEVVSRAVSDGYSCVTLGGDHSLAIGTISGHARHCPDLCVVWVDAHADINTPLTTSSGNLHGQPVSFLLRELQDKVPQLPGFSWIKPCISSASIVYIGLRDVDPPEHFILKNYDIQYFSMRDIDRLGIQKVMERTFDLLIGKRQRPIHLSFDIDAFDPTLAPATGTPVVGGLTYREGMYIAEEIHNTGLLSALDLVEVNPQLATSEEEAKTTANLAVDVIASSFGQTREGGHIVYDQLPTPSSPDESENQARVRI
# [7] = biological target: T3, Proteasome subunit beta (Trypanosoma cruzi) (UniProt O96673); assay: Trypanosoma cruzi proteasome chymotrypsin-like activity (TcProtChymo) assay.; further: in the data most compounds retested in dose-response had high values; format: functional; conditions: 9.37 µM
# T3 sequence (whole entry): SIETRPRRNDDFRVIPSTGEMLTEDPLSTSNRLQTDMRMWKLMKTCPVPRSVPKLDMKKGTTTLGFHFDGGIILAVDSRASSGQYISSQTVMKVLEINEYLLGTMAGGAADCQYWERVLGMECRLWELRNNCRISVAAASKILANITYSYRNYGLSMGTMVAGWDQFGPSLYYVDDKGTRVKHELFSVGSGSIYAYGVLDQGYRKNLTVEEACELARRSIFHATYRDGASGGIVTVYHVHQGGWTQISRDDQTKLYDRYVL
# [8] = organism: Homo sapiens; assay: To identify inhibition of the IFN signalling (Jak-Stat) pathway via expression of an eGFP reporter gene under the control of an IFN-stimulated response element (ISRE) containing MxA promoter.; format: functional; conditions: 30 µM
# [9] = biological target: T4, Tyrosyl-tRNA synthetase, putative (Trypanosoma cruzi (strain CL Brener)) (UniProt Q4DSP6); assay: Trypanosoma cruzi tyrosyl tRNA synthetase (TcYRS) _High Tyrosine SOP; format: functional; conditions: 30 µM; further: in the data most compounds retested in dose-response had high values
# T4 sequence (whole entry): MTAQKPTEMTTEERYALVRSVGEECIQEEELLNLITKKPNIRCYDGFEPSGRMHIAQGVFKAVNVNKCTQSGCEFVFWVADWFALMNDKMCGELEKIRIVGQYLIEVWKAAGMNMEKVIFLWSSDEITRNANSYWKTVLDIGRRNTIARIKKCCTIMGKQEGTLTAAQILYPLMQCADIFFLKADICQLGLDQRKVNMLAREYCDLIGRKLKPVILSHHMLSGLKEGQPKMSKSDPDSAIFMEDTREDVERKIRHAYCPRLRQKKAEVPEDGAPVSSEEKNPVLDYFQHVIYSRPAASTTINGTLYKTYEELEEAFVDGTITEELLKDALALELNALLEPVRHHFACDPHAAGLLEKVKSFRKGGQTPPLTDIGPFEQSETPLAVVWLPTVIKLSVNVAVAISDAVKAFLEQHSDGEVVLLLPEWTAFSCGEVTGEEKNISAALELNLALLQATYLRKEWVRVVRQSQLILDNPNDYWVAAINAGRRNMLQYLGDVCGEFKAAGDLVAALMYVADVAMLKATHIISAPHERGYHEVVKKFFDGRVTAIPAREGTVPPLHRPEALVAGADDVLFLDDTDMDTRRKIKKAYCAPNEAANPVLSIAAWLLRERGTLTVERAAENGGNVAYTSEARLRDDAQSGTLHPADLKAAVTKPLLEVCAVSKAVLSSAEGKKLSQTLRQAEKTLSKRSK
# [10] = biological target: T4, Tyrosyl-tRNA synthetase, putative (Trypanosoma cruzi (strain CL Brener)); assay: Trypanosoma cruzi tyrosyl tRNA synthetase (TcYRS) SOP; format: functional; conditions: 30 µM
# [11] = biological target: Chromo domain-containing protein 1 (Saccharomyces cerevisiae (strain ATCC 204508 / S288c) (Baker's yeast)) (UniProt P32657); assay: ScCHD-1 Enzyme Inhibition Assay; format: functional; conditions: 30 µM; further: in the data most compounds retested in dose-response had high values
# Chromo domain-containing protein 1 (Saccharomyces cerevisiae (strain ATCC 204508 / S288c) (Baker's yeast)), sequence (P32657 whole entry, the tested form may be a part): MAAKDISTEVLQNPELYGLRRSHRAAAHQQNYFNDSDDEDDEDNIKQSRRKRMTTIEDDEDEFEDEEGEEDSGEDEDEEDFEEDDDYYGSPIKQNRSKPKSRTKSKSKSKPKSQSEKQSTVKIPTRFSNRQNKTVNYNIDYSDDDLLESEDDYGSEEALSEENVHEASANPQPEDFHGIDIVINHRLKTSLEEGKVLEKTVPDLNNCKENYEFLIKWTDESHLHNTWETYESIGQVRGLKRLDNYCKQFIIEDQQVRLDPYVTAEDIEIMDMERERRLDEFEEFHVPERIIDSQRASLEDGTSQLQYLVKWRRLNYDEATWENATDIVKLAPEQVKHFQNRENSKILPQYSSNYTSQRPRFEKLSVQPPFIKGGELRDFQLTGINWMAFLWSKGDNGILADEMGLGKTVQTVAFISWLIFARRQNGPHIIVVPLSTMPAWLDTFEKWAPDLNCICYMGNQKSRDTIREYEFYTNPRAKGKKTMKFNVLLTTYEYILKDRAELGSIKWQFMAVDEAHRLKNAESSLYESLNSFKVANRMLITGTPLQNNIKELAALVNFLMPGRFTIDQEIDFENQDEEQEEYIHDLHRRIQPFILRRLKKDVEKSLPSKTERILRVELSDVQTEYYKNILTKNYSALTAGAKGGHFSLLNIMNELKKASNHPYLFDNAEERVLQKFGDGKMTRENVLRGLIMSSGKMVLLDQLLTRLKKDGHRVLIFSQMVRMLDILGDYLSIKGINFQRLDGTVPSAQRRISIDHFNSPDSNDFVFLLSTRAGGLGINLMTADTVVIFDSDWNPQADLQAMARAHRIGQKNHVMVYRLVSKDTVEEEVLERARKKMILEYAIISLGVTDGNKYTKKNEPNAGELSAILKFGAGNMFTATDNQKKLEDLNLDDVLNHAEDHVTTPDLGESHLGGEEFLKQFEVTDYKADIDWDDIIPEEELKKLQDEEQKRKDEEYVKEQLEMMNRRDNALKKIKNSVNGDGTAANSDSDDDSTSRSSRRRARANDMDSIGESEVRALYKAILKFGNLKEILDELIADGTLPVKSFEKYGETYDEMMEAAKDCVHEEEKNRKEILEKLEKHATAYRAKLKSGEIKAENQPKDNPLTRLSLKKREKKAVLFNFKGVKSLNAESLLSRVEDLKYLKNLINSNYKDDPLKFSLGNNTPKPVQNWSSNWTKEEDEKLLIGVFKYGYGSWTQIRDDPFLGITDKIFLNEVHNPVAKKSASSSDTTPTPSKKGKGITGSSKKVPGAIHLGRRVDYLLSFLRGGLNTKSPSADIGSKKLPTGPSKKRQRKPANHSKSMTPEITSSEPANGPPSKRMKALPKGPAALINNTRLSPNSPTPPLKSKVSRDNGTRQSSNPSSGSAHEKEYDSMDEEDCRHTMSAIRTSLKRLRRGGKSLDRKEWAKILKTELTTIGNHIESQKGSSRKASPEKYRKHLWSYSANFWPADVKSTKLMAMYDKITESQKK
# Sialic acid-binding Ig-like lectin 9 (Homo sapiens), sequence (Q9Y336 whole entry): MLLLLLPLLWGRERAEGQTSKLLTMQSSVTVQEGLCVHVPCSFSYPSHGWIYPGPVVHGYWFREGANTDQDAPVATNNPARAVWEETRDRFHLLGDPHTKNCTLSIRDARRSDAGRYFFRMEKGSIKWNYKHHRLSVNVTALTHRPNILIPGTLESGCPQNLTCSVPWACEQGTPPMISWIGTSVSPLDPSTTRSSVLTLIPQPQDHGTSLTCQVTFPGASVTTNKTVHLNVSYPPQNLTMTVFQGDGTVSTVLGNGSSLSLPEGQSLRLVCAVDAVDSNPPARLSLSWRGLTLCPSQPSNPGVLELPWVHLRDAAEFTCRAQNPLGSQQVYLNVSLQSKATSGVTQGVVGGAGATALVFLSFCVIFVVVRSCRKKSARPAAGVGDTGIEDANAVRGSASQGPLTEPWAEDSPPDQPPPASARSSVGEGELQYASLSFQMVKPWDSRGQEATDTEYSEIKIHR
# Protein translocase subunit SecA (Escherichia coli (strain K12)), sequence (P10408 whole entry): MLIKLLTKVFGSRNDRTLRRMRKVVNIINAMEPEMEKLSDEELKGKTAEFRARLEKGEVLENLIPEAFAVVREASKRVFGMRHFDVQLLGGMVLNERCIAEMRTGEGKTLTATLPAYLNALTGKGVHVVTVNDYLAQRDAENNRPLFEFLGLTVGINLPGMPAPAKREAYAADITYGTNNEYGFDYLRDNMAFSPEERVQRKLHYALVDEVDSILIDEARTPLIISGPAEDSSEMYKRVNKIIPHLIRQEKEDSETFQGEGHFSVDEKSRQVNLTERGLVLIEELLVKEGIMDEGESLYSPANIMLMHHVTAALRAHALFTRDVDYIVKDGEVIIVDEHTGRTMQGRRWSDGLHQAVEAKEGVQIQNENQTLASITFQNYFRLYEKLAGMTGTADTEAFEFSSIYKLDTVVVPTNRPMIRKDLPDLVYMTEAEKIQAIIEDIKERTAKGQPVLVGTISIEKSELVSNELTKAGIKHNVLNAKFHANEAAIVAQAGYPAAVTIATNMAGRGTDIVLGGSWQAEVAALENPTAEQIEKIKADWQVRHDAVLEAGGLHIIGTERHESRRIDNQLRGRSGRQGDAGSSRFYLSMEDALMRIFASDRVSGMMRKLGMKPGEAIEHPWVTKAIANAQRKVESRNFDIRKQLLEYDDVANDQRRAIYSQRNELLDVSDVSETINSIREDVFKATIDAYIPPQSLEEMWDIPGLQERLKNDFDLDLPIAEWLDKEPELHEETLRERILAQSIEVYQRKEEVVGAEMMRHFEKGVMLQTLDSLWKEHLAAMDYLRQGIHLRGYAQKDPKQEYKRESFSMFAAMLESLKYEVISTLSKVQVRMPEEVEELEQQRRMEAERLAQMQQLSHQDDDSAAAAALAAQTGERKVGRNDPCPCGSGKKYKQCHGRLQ
SMILES,Percent Effect [1],Percent Effect [2],Percent Effect [3],Percent Effect [4],Percent Effect [5],Percent Effect [6],Percent Effect [7],Percent Effect [8],Percent Effect [9],Percent Effect [10],Percent Effect [11]
CN(C)CCN1CCO[C@@H]2CN(C(=O)c3cccs3)CC[C@@H]2C1,-2.95%,10.8%,3.88%,2.08%,-1.27%,-1.59%,20.3%,5.44%,1.08%,12.8%,-1.74%
CC(C)C(=O)NCCNc1nccc(-c2cc(C(=O)O)ccn2)n1,-4.2%,19.2%,-3.6%,15%,2.74%,6.82%,13.1%,2.74%,9.68%,20%,-5.35%
Cc1ccc(S(=O)(=O)Nc2ccc(=O)n(C)c2)cc1,-2.01%,20.2%,-48.5%,-4.13%,2.55%,4.18%,17.1%,36%,6.4%,13.9%,-4.02%
Cc1nc(N2CCCC2)nc2c1CCN(C(=O)C1CCCC1)CC2,-2.37%,4%,0.866%,2.33%,-3.54%,-4.4%,15.2%,-11.3%,9.52%,10.3%,-6.44%
O=C1CC(c2cccs2)c2snc(C(=O)O)c2N1 (configuration not stated),-2.26%,4.17%,-2.53%,8.18%,4.76%,3.09%,2.63%,1.26%,2.1%,5.13%,-3.46%
c1sc(C2CCCC2)nc1CN1CCn2c(nnc2C2CC2)C1,-6.12%,5.41%,0.718%,-3.09%,-2.14%,-0.554%,10.4%,37.1%,10.9%,15.8%,-4.21%
Cn1cc(C(=O)NCc2cn3c(n2)CN(CC2CCOCC2)CC3)cn1,-2.09%,5.41%,26.2%,-3.62%,-1.95%,1.67%,11.9%,20.1%,7.92%,15.8%,-0.801%
Cc1cnn(CCNCc2ccccc2Oc2cccnc2)c1,-0.645%,11.4%,-5.35%,-0.251%,-5.03%,-9.25%,23.3%,6.29%,8.33%,7.59%,-26%
COc1ccc(OCCCNC(=O)NCc2csc(C)n2)cc1,-3.63%,16.2%,2.75%,-5.68%,0.65%,-4.62%,7.54%,20.4%,8.91%,15.8%,-3.66%
Nc1nccc(NCc2cc3n(n2)CCCN(C2CCCCC2)C3)n1,-1.87%,13.7%,-1.77%,1.73%,-0.198%,-1.2%,24.4%,2.07%,9.38%,23.5%,-4.35%
CC(C)c1ncc(CN2C[C@@H](CN3CCC(CO)CC3)[C@@H](CO)C2)cn1,-3.44%,8%,-6.42%,4.65%,3.02%,1.56%,19.7%,10.9%,3.83%,11.1%,-4.15%
Cc1noc([C@H]2CC[C@@H]3[C@@H](CCN3S(C)(=O)=O)O2)n1,-6.38%,2.7%,1.84%,-1.29%,0.977%,3.75%,6.17%,-5.62%,7.92%,11%,-2.42%
COCC(=O)N1CCCC1c1ccnc(Nc2cnccn2)n1 (configuration not stated),-3.17%,12.2%,9.2%,8.04%,-0.395%,0.232%,10.3%,-10.9%,12.9%,22.1%,-7.89%
COc1cccc2c1ccn2CCC(=O)N1CCCC(C(=O)O)C1 (configuration not stated),-4.55%,5.26%,-2.19%,-4.72%,-9.64%,2.37%,11.2%,12.8%,-3.19%,0%,-6.61%
CN(Cc1ccco1)C(=O)CN1CCCC(Cn2cncn2)C1 (configuration not stated),-2.53%,5.26%,-6.77%,10.4%,3.64%,2.16%,15%,-16.1%,5.42%,11.1%,-6.09%
CCOCC1CN(S(=O)(=O)N(C)C)Cc2cnn(C)c21 (configuration not stated),-2.24%,5.48%,-0.778%,4.27%,-5.16%,-8.38%,4.71%,11.6%,7.29%,1.24%,-2.91%
CCc1nc(CCNC(=O)Nc2cc(C(N)=O)sc2C)cs1,-6.09%,0%,-8.97%,-2.52%,-4.19%,-1.56%,3.14%,19.9%,-0.546%,-3.7%,4.38%
COc1ccccc1[C@@H]1CN(Cc2cc(C(C)(C)C)[nH]n2)C[C@H]1C(=O)O,-3.72%,18.1%,-4.78%,2.73%,4.18%,5.3%,20.2%,0.766%,5.26%,10.3%,-3.34%
COc1cccc(COCC(=O)N2CCCC(c3nncn3C)C2)c1 (configuration not stated),-4.98%,13.5%,-6.54%,18.4%,3.11%,-6.81%,0.721%,13.5%,4.43%,16.1%,-11.8%
COCCn1cc2c(n1)C(CNCc1ccc(F)cc1)OCC2 (configuration not stated),-5.93%,8.11%,-0.136%,-5.65%,-0.195%,5.42%,16.8%,-4.69%,11.9%,11%,-6.25%
Cc1ccc(NC2CCN(C(=O)CC3CCCO3)CC2)nn1 (configuration not stated),-3.13%,-5.41%,-10.4%,8.84%,-2.17%,2%,1.8%,5.87%,1.48%,-8.64%,0.857%
COc1ccc(CN2CCCC(Nc3cccc(F)c3)C2)cc1O (configuration not stated),-3.14%,0%,-3.77%,-2%,-0.293%,-0.744%,-5.06%,53.9%,2.15%,6.17%,1.38%
